Values joined by “and” are separate entries in the source; they are usually repeats but may differ in a detail not shown here. Equal entries are not always repeated. Inconclusive results are not listed. Some structures have more than one record in an assay (separate samples or runs), and their calls can disagree. Active and inactive are the calls of the source. The calls were made as follows, unless noted: active = hit-call score of the fitted dose curve at least 0.9, where 1 is the maximum; inactive = score below 0.9.
Tests used:
[1] = biological target: Bile acid receptor (Homo sapiens) (UniProt Q96RI1); test: ATG_FXR_TRANS: Attagene TRANS-FACTORIAL HepG2 Assay for Farnesoid X Receptor (FXR) (AID 2282979; active = hit-call score of the fitted dose curve at least 0.9, where 1 is the maximum;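 also: hits raise reporter mRNA above DMSO so AC50 marks FXR activation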); details: HepG2 Attagene TRANS FXR-GAL4 reporter transcription
Sequence of Bile acid receptor (Homo sapiens) (Q96RI1 whole entry, looked up, the tested form may be a part): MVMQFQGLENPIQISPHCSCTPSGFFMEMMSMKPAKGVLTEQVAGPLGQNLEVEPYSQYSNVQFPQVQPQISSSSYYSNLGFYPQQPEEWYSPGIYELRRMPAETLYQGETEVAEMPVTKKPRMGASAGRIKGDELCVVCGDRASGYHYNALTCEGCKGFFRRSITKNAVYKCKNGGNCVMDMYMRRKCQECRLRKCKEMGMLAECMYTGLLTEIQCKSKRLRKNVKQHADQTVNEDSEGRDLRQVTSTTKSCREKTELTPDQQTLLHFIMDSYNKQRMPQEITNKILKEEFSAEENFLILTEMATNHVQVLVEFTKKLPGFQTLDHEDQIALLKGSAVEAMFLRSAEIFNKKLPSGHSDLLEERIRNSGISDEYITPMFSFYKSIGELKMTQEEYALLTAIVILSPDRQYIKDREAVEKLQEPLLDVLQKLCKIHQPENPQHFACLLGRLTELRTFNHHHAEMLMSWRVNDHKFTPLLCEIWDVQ
In short: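 Reporter transcripts from transfected HepG2 cells were measured 24 h after dosing, using RT-PCR with capillary electrophoresis of 6-FAM-labelled fragments. The read-out reflects activity of exogenous FXR-Gal4 chimera on GAL4-UAS units, with induction relative to DMSO.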

[2] = biological target: Nuclear receptor subfamily 4 group A member 2 (Homo sapiens) (UniProt P43354); test: ATG_NURR1_TRANS: Attagene TRANS-FACTORIAL HepG2 Assay for human Nuclear Receptor Related Protein 1 (NURR1) (AID 2282985; active = hit-call score of the fitted dose curve at least 0.9, where 1 is the maximum); details: HepG2 Attagene TRANS reporter, mRNA readout
Sequence of Nuclear receptor subfamily 4 group A member 2 (Homo sapiens) (P43354 whole entry, looked up, the tested form may be a part): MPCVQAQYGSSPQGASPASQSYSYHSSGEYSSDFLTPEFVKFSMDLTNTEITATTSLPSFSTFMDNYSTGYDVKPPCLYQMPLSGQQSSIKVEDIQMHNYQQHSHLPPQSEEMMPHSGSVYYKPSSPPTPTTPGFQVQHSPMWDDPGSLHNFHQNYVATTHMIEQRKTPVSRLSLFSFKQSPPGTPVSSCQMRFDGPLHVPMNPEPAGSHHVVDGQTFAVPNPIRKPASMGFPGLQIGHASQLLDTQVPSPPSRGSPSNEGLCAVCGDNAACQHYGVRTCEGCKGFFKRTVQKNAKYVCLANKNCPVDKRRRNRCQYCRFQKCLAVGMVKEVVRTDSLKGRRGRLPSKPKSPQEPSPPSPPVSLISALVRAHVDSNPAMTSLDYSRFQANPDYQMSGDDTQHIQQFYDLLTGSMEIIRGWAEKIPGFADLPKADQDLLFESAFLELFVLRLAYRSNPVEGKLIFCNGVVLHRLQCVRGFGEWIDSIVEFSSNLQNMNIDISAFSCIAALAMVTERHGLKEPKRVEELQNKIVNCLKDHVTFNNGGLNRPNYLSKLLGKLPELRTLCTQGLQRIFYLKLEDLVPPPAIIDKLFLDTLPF
In short: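 Measures transcriptional activation by an exogenous NR-Gal4 chimera in transfected HepG2 liver cells. After 24 h, reporter RNA is reverse-transcribed, amplified and resolved by capillary electrophoresis; DMSO defines baseline.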

[3] = biological target: Transcriptional activator Myb (Homo sapiens) (UniProt P10242); test: ATG_Myb_CIS: Attagene CIS-FACTORIAL HepG2 Assay for human Myeloblastosis (Myb) Proto-Oncogene Transcription Factor (AID 2282986); details: HepG2 Attagene CIS-FACTORIAL Myb reporter transcription; actives raise or lower the signal
Sequence of Transcriptional activator Myb (Homo sapiens) (P10242 whole entry, looked up): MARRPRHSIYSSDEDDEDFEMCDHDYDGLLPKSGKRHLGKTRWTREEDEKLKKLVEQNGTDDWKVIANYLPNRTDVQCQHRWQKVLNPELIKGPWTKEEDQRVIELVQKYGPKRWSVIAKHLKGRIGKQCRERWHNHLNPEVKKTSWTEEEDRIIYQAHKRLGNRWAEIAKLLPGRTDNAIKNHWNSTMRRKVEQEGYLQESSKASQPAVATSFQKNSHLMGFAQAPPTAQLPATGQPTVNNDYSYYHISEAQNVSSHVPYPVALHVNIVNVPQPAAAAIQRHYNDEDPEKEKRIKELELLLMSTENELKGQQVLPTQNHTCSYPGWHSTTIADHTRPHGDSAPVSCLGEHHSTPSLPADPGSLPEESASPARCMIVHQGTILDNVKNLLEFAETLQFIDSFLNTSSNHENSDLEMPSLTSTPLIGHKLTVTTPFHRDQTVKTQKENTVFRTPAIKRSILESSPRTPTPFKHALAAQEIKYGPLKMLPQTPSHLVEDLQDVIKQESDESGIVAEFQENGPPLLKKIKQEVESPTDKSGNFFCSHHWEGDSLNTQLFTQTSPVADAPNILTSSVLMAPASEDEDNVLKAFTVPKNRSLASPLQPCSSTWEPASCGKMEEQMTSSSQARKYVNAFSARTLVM
In short: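 Endogenous transcription factor activity at a Myb-responsive cis element is reported in human liver HepG2 cells after 24 h chemical treatment. Reporter mRNA is detected by RT-PCR and capillary electrophoresis fluorescence, with DMSO as baseline.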

[4] = biological target: Nuclear respiratory factor 1 (Homo sapiens) (UniProt Q16656); test: ATG_NRF1_CIS: Attagene CIS-FACTORIAL HepG2 Assay for human Nuclear Respiratory Factor 1 (NRF1) Orphan Gene (AID 2282987); details: HepG2 NRF1 cis-element reporter, Attagene multiplex; actives raise or lower the signal
Sequence of Nuclear respiratory factor 1 (Homo sapiens) (Q16656 whole entry, looked up): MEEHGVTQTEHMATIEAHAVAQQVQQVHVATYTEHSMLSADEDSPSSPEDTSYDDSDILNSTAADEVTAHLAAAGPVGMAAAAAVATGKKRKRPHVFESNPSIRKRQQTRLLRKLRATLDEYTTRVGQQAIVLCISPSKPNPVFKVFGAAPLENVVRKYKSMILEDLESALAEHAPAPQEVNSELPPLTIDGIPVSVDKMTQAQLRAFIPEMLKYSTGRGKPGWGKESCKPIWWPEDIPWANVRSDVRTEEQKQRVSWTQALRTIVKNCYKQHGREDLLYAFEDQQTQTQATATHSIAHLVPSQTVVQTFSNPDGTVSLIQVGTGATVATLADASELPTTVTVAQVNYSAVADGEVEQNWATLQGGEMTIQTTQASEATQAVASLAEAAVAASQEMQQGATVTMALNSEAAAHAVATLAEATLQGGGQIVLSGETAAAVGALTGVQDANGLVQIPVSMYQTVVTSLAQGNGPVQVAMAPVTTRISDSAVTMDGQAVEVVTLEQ
In short: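 Human hepatoma HepG2 cells carrying transfected promoter-regulated reporter units were incubated with test chemicals for 24 h. Reporter transcripts were measured by RT-PCR plus capillary electrophoresis, and endpoints derived by bidirectional fitting with DMSO as baseline.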

[5] = ATG_NFI_CIS: Attagene CIS-FACTORIAL HepG2 Assay for human Nuclear Factor I (NFI) (AID 2282989); details: HepG2 cis-regulatory reporter, NFI response element transcription; actives raise or lower the signal
In short: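 HepG2 cells transiently transfected with cis-element-driven multiplexed reporter transcription units, dosed for 24 h. Reporter mRNA quantified by RT-PCR, fluorescent labelling, HpaI digestion and capillary electrophoresis; bidirectional fit versus DMSO baseline.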

[6] = biological target: Myc proto-oncogene protein (Homo sapiens) (UniProt P01106); test: ATG_Myc_CIS: Attagene CIS-FACTORIAL HepG2 Assay for human Myelocytomatosis (Myc) Proto-Oncogene Transcription Factor (AID 2282990); details: HepG2, Attagene cis-reporter transcription factor activity; actives raise or lower the signal
Sequence of Myc proto-oncogene protein (Homo sapiens) (P01106 whole entry, looked up): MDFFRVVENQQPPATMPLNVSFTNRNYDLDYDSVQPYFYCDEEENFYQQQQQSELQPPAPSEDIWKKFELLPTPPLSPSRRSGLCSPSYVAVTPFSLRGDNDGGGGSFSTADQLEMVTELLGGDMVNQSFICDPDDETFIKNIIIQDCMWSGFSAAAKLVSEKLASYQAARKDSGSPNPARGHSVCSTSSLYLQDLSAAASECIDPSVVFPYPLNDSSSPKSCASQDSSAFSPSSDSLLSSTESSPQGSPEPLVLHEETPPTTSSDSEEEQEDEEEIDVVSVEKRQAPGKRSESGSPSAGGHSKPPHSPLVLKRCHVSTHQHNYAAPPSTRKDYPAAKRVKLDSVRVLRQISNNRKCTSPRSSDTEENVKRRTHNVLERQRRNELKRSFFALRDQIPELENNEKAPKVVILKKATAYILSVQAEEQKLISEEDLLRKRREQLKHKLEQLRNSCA
In short: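 HepG2, transient MRTU transfection (cis promoters, endogenous TFs); 24 h dosing; TriZol RNA → oligo(dT) RT → PCR → 6-FAM primer extension → HpaI cut → CE. Bidirectional fit vs DMSO.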

[7] = ATG_NF_kB_CIS: Attagene CIS-FACTORIAL HepG2 Assay for human Nuclear Factor Kappa B (NF-kB) (AID 2282991); details: HepG2 Attagene cis-factorial NF-kB reporter mRNA; actives raise or lower the signal
In short: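 Multiplexed cis-reporter assay in transiently transfected HepG2. 24 h treatment; RNA isolated, RT-PCR, labelled fragments resolved by CE. DMSO baseline.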

[8] = ATG_NRF2_ARE_CIS: Attagene CIS-FACTORIAL HepG2 Assay for human Nuclear Factor Erythroid 2 Related Factor 2 (NFR2) response to Antioxidant Response Elements (ARE) (AID 2282992); details: HepG2 Attagene ARE/NRF2 reporter, transcription factor activity; actives raise or lower the signal;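 as to AC50: reporter mRNA level measured by RT-PCR and capillary electrophoresis fluorescence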
In short: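 Fluorescence intensity of reporter-specific cDNA fragments, separated by capillary electrophoresis, reflects mRNA induction in transfected HepG2 cells at 24 h. Activity is fitted bidirectionally, DMSO serving as baseline.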

[9] = biological target: Cellular tumor antigen p53 (Homo sapiens) (UniProt P04637); test: ATG_p53_CIS: Attagene CIS-FACTORIAL HepG2 Assay for human p53 Transcription Factor (AID 2282994); details: HepG2 p53 cis-element reporter, Attagene mRNA; actives raise or lower the signal
Sequence of Cellular tumor antigen p53 (Homo sapiens) (P04637 whole entry, looked up): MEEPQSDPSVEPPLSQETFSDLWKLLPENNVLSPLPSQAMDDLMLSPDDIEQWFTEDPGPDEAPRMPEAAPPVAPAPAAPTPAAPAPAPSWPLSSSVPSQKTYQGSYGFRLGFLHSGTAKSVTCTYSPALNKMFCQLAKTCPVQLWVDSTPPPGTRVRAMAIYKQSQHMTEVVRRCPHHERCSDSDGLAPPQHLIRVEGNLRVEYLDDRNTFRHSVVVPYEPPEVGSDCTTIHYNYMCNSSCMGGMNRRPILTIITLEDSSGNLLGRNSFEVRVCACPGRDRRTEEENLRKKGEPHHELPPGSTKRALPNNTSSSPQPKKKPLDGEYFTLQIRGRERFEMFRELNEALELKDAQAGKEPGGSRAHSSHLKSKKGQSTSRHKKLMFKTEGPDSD
In short: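 Transiently transfected HepG2 (multiple cis reporter transcription units); exposure 24 h; reporter RNA via RT-PCR, 6-FAM extension, 2 h HpaI digest at 37 C, CE detection; DMSO baseline.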

[10] = BSK_3C_TissueFactor: BioMAP Diversity Plus: 3C Assay for Tissue Factor Biomarker Activity (AID 2282997); details: BioMAP 3C HUVEC, tissue factor biomarker readout; actives raise or lower the signal
In short: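 Tissue factor on primary human umbilical vein endothelium was read by ELISA 24 h after dosing, gain or loss relative to DMSO. Cytotoxicity ran alongside via SRB (0.1%, TCA-fixed, 560 nm).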

[11] = BSK_3C_uPAR: BioMAP Diversity Plus: 3C Assay for Urokinase-type plasminogen activator receptor (uPAR) Biomarker Activity (AID 2282998); details: BioMAP 3C HUVEC, uPAR biomarker ELISA; actives raise or lower the signal
In short: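 Human umbilical vein endothelial primary cells were exposed to test chemical for 24 h. Cell-surface uPAR was then quantified by ELISA, and responses were fitted bidirectionally against DMSO as negative control and baseline.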

[12] = BSK_3C_VCAM1: BioMAP Diversity Plus: 3C Assay for Vascular cell adhesion molecule 1 (VCAM1) Biomarker Activity (AID 2282999); details: BioMAP 3C HUVEC, VCAM1 ELISA, cytokine-stimulated; actives raise or lower the signal
In short: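 Activity fitted in both directions relative to DMSO, with ELISA measurement of the surface marker on primary HUVEC (3C) at 24 h post-treatment; parallel SRB staining (0.1% SRB, TCA-fixed, 560 nm) flagged overt cytotoxicity.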

[13] = BSK_4H_Eotaxin3: BioMAP Diversity Plus: 4H Assay for Eotaxin 3 Biomarker Activity (AID 2283000); details: primary human endothelial cells (HUVEC); actives raise or lower the signal
In short: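 Human umbilical vein endothelial cells (BSK_4H system) dosed with test chemical; Eotaxin-3 (CCL26) measured by ELISA 24 h after dosing. Bidirectional curve fitting relative to DMSO negative control as baseline.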

[14] = biological target: Oxysterols receptor LXR-beta (Homo sapiens) (UniProt P55055); test: ATG_LXRb_TRANS: Attagene TRANS-FACTORIAL HepG2 Assay for human Liver X Receptor beta (LXRb) (AID 2282981; active = hit-call score of the fitted dose curve at least 0.9, where 1 is the maximum); details: HepG2 Attagene TRANS GAL4-LXRb reporter, mRNA
Sequence of Oxysterols receptor LXR-beta (Homo sapiens) (P55055 whole entry, looked up, the tested form may be a part): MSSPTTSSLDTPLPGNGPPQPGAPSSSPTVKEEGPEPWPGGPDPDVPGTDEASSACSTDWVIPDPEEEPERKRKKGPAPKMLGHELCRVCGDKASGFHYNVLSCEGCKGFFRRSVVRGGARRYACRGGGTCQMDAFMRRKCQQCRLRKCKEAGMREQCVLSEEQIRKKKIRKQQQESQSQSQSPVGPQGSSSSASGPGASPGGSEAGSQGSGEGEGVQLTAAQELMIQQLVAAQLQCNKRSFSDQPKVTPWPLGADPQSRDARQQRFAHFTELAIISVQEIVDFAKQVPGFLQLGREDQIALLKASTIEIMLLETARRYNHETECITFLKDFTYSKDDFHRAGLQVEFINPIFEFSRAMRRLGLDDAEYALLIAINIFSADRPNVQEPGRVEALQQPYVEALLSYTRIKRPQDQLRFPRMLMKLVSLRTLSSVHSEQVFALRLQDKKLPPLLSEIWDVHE
In short: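 After 24 h of chemical treatment, transfected HepG2 cells yield total RNA; reporter cDNA is PCR-amplified, FAM-labelled, HpaI-cut and run on capillary electrophoresis. Signal reflects chimeric LXRb-Gal4 activity on GAL4-UAS reporters.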

[15] = biological target: Hepatocyte nuclear factor 4-alpha (Homo sapiens) (UniProt P41235); test: ATG_HNF4a_TRANS: Attagene TRANS-FACTORIAL HepG2 Assay for human Hepatocyte Nuclear Factor 4 alpha (HNF4a) (AID 2282982; active = hit-call score of the fitted dose curve at least 0.9, where 1 is the maximum); details: HepG2 HNF4a transactivation reporter, mRNA readout
Sequence of Hepatocyte nuclear factor 4-alpha (Homo sapiens) (P41235 whole entry, looked up): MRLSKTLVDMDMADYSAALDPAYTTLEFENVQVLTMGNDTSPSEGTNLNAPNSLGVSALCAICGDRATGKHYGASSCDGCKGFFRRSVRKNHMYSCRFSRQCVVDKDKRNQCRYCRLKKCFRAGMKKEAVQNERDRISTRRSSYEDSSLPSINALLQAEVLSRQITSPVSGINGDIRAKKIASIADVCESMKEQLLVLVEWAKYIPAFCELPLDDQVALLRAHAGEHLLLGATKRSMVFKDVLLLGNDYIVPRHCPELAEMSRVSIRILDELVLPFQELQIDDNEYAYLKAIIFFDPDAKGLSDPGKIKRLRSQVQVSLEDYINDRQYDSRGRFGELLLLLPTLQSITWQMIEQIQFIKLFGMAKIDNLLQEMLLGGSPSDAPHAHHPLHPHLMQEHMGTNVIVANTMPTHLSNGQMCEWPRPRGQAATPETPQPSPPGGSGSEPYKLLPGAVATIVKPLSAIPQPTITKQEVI
In short: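 Multiplexed reporter assay: transfected HepG2, 24 h exposure, total RNA → oligo(dT) RT → PCR → 6-FAM extension → HpaI digest → CE fluorescence. DMSO = negative control.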

[16] = ATG_M_06_TRANS: Attagene TRANS-FACTORIAL HepG2 Assay for M06 Transcription Factor (Internal Marker) (AID 2282983; active = hit-call score of the fitted dose curve at least 0.9, where 1 is the maximum;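 also: reporter transcript level by RT-PCR then capillary electrophoresis fluorescence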); details: HepG2 Attagene TRANS M06 internal marker reporter
In short: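 Background-control reporter readout: after 24 h chemical exposure of transiently transfected HepG2 (GAL4-UAS reporter units), mRNA quantified by RT-PCR with fluorescent labeling and capillary electrophoresis. Gain-of-signal fitting against DMSO baseline.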

[17] = biological target: human Peroxisome Proliferator-activated Receptor alpha (PPARa), PPARA (gene 5465) (UniProt Q07869); test: ATG_PPARa_TRANS: Attagene TRANS-FACTORIAL HepG2 Assay for human Peroxisome Proliferator-activated Receptor alpha (PPARa) (AID 2283001; active = hit-call score of the fitted dose curve at least 0.9, where 1 is the maximum;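 as to AC50: potency for gain of reporter signal over DMSO so agonist or activator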)
Sequence of human Peroxisome Proliferator-activated Receptor alpha (PPARa), PPARA (gene 5465) (Q07869 whole entry, looked up, the tested form may be a part): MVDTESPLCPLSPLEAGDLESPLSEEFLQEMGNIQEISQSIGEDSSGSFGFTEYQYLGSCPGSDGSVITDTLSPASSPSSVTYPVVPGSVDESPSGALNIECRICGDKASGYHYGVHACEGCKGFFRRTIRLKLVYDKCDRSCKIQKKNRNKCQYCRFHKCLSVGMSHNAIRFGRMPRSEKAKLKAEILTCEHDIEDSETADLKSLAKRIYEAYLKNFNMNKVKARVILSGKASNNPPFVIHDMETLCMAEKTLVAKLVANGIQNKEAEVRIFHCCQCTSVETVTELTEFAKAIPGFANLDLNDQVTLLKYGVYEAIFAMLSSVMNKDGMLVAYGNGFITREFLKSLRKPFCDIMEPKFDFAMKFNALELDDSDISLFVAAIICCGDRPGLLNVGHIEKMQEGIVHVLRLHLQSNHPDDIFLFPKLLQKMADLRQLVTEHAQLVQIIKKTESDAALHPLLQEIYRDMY
In short: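 Transfected HepG2 cells treated with test chemical for 24 h. RNA isolated, reverse-transcribed with oligo(dT), PCR-amplified, FAM-labelled and HpaI-digested. Fragments sized by capillary electrophoresis; gain-of-signal fit relative to DMSO.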

[18] = ATG_M_32_TRANS: Attagene TRANS-FACTORIAL HepG2 Assay for M32 Transcription Factor (Internal Marker) (AID 2282984; active = hit-call score of the fitted dose curve at least 0.9, where 1 is the maximum); details: HepG2 Attagene TRANS M32 internal marker reporter
In short: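 Cell-based TRANS-format assay in HepG2: exogenous chimeric GAL4 reporter units transiently expressed, compounds applied 24 h. Reporter mRNA detected by RT-PCR plus capillary electrophoresis; this readout is an internal background marker.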

[19] = ATG_Oct_MLP_CIS: Attagene CIS-FACTORIAL HepG2 Assay for human Octamer-Binding Transcription Factor (Oct) (AID 2282993); details: HepG2 Attagene cis-factorial Oct reporter, mRNA; actives raise or lower the signal
In short: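 HepG2 cells transiently transfected with cis-promoter-driven multiplexed reporter transcription units, dosed for 24 h. Reporter mRNA quantified by RT-PCR, fluorescent labelling, HpaI digestion and capillary electrophoresis; bidirectional fits versus DMSO baseline.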

Measured: AC50

CN1C(=O)N(c2ccccc2Br)Cc2cnc(Nc3ccc4c(c3)OCC(CO)O4)nc21 (centres undefined)
active: [6] 2.93 µM | [9] 36.8 nM | [10] 9.9 µM | [11] 10.7 µM | [12] 33.6 µM | [13] 9.49 µM
inactive: [1] | [2] | [3] | [4] | [5] | [7] | [8]

C[C@]12CC[C@@H]3c4ccc(O)cc4CC[C@H]3[C@@H]1CC[C@H]2O
inactive: [14] | [15] | [16] | [2] | [3] | [4] | [5] | [6] | [8] | [9] | [12]
active: [9] 27.7 µM and 10.4 µM and 9.47 µM | [10] 18.1 µM | [11] 16.7 µM | [13] 25 µM

Oc1ccccc1
not listed: [1] | [7] | [16] | [18] | [19]
inactive: all other assays above

Cc1cc2c(cc1C(F)(F)F)N(C(=O)Nc1ccc(Oc3cccnc3C)nc1)CC2
active: [10] 0.623 µM
not listed: [1] | [15] | [16] | [17] | [18] | [19]
inactive: all other assays above

CCOC(=O)O[C@H](C)OC(=O)c1ccc2c(c1)cc(C(=O)NC1CCN(C(C)C)CC1)n2Cc1cc(-c2ccc(Cl)s2)on1
active: [8] 9.33 µM | [10] 9.97 µM | [11] 6.09 µM | [12] 5.69 µM | [13] 8.87 µM
not listed: [2] | [14] | [15] | [18] | [19]
inactive: all other assays above

CC(C)(C)c1cc(/C=C2\SC(N)=NC2=O)cc(C(C)(C)C)c1O
active: [5] 18.4 µM | [8] 11.6 µM | [9] 11000 nM | [10] 14.8 µM | [11] 31.6 µM | [12] 29.4 µM | [13] 30.4 µM
inactive: [16] | [2] | [3] | [4] | [6] | [7] | [17]

OCCO
not listed: [1] | [2] | [16] | [17] | [18] | [19]
inactive: all other assays above

O=c1ccc2ccccc2o1
not listed: [1] | [2] | [14] | [15] | [17] | [18]
inactive: all other assays above

CCCCCCCCCC(=O)O
active: [2] 104 µM | [7] 104 µM | [17] 29.1 µM
inactive: [15] | [16] | [2] | [3] | [4] | [5] | [6] | [7] | [8] | [19] | [9] | [10] | [11] | [12] | [13]

CC(=O)N1CCN(c2ccc(OC[C@H]3CO[C@](Cn4ccnc4)(c4ccc(Cl)cc4Cl)O3)cc2)CC1
active: [2] 43.7 µM | [8] 24 µM | [19] 9.69 µM | [10] 31.1 µM | [11] 29.8 µM | [13] 33.7 µM
not listed: [14] | [15] | [16] | [17] | [18]
inactive: all other assays above

c1ccc2n[nH]nc2c1
not listed: [1] | [14] | [15] | [17] | [18] | [19]
inactive: all other assays above

CCCCCCCCCCCCO
active: [10] 36.3 µM | [11] 32.7 µM | [12] 38.7 µM | [13] 31.1 µM
not listed: [1] | [2] | [7] | [18] | [19]
inactive: all other assays above

CN1C(=O)CC[C@H]1c1cccnc1
not listed: [1] | [18]
inactive: all other assays above

From PubChem BioAssay (EPA / NIEHS)
